Here are results for 35 compounds from PubChem BioAssay.

The nature of this experiment: HepG2 liver cancer cell viability effects, profiling panel, resazurin fluorescence, 24 h, PK04 Diversity Set (AID 1172). Note: test concentration not given here. Particulars: higher = more signal.
`COc1ccc(C(=O)Nc2ccc(CN3C(=O)[C@]4(O[C@H](CC(=O)N(CCO)Cc5ccccc5)[C@@H]([Si](C)(C)c5ccc(OC)cc5)[C@@H]4C)c4ccccc43)cc2)cc1` yielded a z-score of -1.18.
`Cc1ccc(S[C@]2(C(=O)NC(C)C)CC(=O)N(Cc3ccccc3)[C@@H]2c2ccc(CO)cc2I)cc1` returned a z-score of -0.885.
With `C=C(CCCC)C(=O)CC[C@@H](OC(C)=O)c1ccc(OCCO)cc1`, the z-score is -0.603.
Next, `COC(=O)[C@@]1(Cc2ccc(F)cc2)[C@H]2c3cc(C(=O)N4CCCC4)n(CCc4c[nH]c5cc(F)ccc45)c3C[C@H]2CN1C(=O)c1ccccc1`: 0.182.
Compound `C=CCN1C(=O)[C@]2(O[C@H](CCO)[C@@H]([Si](C)(C)c3ccc(OC)cc3)[C@@H]2C)c2cc(N3C(=O)c4ccccc4Oc4ccccc43)ccc21` had a z-score of -5.91.
For `COC(=O)C(CC#Cc1ccc2c(c1)[C@]1(C(=O)N2)[C@H](c2ccc(OCCO)cc2)N2[C@H](c3ccccc3)[C@H](c3ccccc3)OC(=O)[C@H]2[C@@H]1C(N)=O)C(=O)OC` the value was -0.156; for `CC(C)N1C(=O)[C@@]2(Cc3ccccc31)c1ccccc1C(=O)N(Cc1ccccc1C(F)(F)F)[C@H]2c1ccc(CO)cc1`, 0.0887; for `C=C(C(=O)CC[C@@H](OC(=O)c1ccccc1-c1ccccc1C(=O)O)c1ccc(OCCO)cc1)C(C)C`, -0.304.
Next, `COc1ccc(CCNC(=O)[C@@]2(C)c3ccccc3C(=O)N(Cc3ccc(OC(F)(F)F)cc3)[C@H]2c2ccc(CO)cc2)cc1`: 1.4; `[N-]=[N+]=NCc1ccccc1[C@H]1OC(c2ccc(OCCCO)cc2)=N[C@@]1(Cc1ccccc1N=[N+]=[N-])C(=O)O`: 0.539; `CC(C)c1ccc(NN2C(C(O)C3CCCCC3)C=CC3C(=O)N(c4ccccc4)C(=O)C32)cc1` (stereo not given): -0.454.
For `CC(CO)N1C(=O)[C@@H]2[C@H]3C(=O)OCC=C[C@H]3OC23C=CCN(c2ccc4ccccc4c2)C(=O)[C@@H]13` (stereo not given in full) the value was 0.984.
Compound `O=C1O[C@H](c2ccccc2)[C@H](c2ccccc2)N2[C@H]1[C@@H](C(=O)O)[C@]1(C(=O)Nc3ccccc31)[C@H]2c1ccc(OCCO)cc1` came in with a z-score of 0.0019.
Next, `C=CCNC(=O)[C@@H]1[C@H]2C(=O)O[C@H](c3ccccc3)[C@H](c3ccccc3)N2[C@H](c2ccc(OCCO)cc2)[C@@]12C(=O)N(C(=O)OCCOC)c1ccccc12`: 0.0303.
For `C[C@]1(C(=O)NC2CC2)c2ccccc2C(=O)N(Cc2cc(F)cc(C(F)(F)F)c2)[C@H]1c1ccc(CO)cc1` the value was 1.53; for `C=CCNC(=O)[C@@H]1[C@H]2C(=O)O[C@H](c3ccccc3)[C@H](c3ccccc3)N2[C@H](c2ccc(O)cc2)[C@@]12C(=O)Nc1ccc(C#CC3=CCCCC3)cc12`, -0.496.
For `Cc1cccc([C@H]2C[C@H]3C(Br)=C[C@@]2(CO)C(=O)[C@]32CO2)c1` the value was 0.888; for `COc1ccc(CCNC(=O)[C@@]2(c3ccc([N+](=O)[O-])cc3)CC(=O)N(C3CCCCC3)[C@@H]2c2ccc(CO)cc2I)cc1`, -1.29.
In turn, `C=CC[C@]12N=C(c3ccc(OCCCO)cc3)O[C@H]1c1ccccc1N(CCC)C2=O` registered a z-score of -0.151.
For `[N-]=[N+]=Nc1ccccc1C[C@@]1(C(=O)NCc2ccccc2)N=C(c2ccc(OCCCO)cc2)O[C@@H]1c1ccccc1` the value was 0.508; for `O=C1O[C@@H](c2ccccc2)[C@@H](c2ccccc2)N2[C@@H](c3ccccc3OCCO)[C@]3(C(=O)Nc4ccc(C#CC5(O)CCCCCC5)cc43)[C@@H](C(=O)N3CCCCCCC3)[C@H]12`, -0.225; for `C=CC[C@H](O)c1ccc(O)c2ccccc12`, -0.129.
On to `C=C1C(=O)C=C2CN(C(=O)c3ccccc3)[C@@](Cc3ccc(F)cc3)(C(=O)OC)[C@@H]12`, for which the z-score is -6.48.
For `COc1ccc(C(=O)Nc2cccc(CN3C(=O)[C@]4(O[C@H](CC(=O)N(CCO)Cc5ccccc5)[C@@H]([Si](C)(C)c5ccc(OC)cc5)[C@@H]4C)c4ccccc43)c2)cc1` the value was -0.754; for `COC(=O)C1=CC(CCCO)=CC(c2ccc(CN3CCCC3)cc2)N(C)C=C1C(=O)OC` (stereo not given), 0.407; for `[N-]=[N+]=NCc1ccccc1C[C@@]1(C(=O)NCCN2CCOCC2)N=C(c2ccc(OCCCO)cc2)O[C@@H]1c1ccccc1`, -0.419.
Regarding `COC(=O)C(CC#Cc1ccc2c(c1)[C@]1(C(=O)N2)[C@H](C(=O)N2CCCCCCC2)[C@H]2C(=O)O[C@H](c3ccccc3)[C@H](c3ccccc3)N2[C@@H]1c1ccc(OCCO)cc1)C(=O)OC`, the z-score worked out at 0.883.
For `CN(C)C(=O)[C@]1(CCS(=O)(=O)c2ccccc2)N=C(c2ccc(OCCCO)cc2)O[C@@H]1c1ccccc1CN=[N+]=[N-]` the value was 1.46; for `CC1CC/C=C\[C@H]2OC34C=CCN(CCN5CCOCC5)C(=O)[C@H]3N(C(CO)C(C)C)C(=O)[C@@H]4C2C(=O)O1` (stereo not given in full), -0.137.
On to `COc1ccc([Si](C)(C)[C@H]2[C@H](CC(=O)N(CCO)Cc3ccccc3)O[C@@]3(C(=O)N(c4ccccc4)c4ccccc43)[C@@H]2C)cc1`, for which the z-score was -4.7.
Consider `C=CCNC(=O)[C@H]1[C@@H]2C(=O)O[C@@H](c3ccccc3)[C@@H](c3ccccc3)N2[C@@H](c2ccc(O)cc2)[C@]12C(=O)Nc1ccc(C#CCC(C(=O)OC)C(=O)OC)cc12`, for which the z-score is -0.111.
Next, `CC[C@@H]1C=C(C(=O)O)[C@H](c2cccc(Cl)c2)N1S(=O)(=O)c1ccc(C)cc1`: -0.722; `C=CCOC(=O)[C@H]1[C@@H]2C(=O)O[C@@H](c3ccccc3)[C@@H](c3ccccc3)N2[C@@H](c2ccc(OCCOC(=O)[C@H]3C[C@H]4C(=O)NCC(=O)N4[C@H]3c3ccc(O)cc3)cc2)[C@]12C(=O)Nc1ccccc12`: -0.0886.
Compound `OCCCc1cc[n+](Cc2cc3c(cc2Br)OCO3)cc1` had a z-score of -0.0125.
For `COc1ccc([Si](C)(C)[C@@H]2[C@@H](CC(=O)N(CCO)Cc3ccccc3)O[C@]3(C(=O)N(Cc4cccc(I)c4)c4ccccc43)[C@H]2C)cc1` the value was -2.2.
